Data on eight compounds can be found in PubChem BioAssay (NCI).

Among the test systems are SR leukemia; RPMI-8226 leukemia; OVCAR-8 ovarian; OVCAR-5 ovarian; OVCAR-4 ovarian; SK-OV-3 ovarian; IGROV1 ovarian; OVCAR-3 ovarian; HS 578T breast; NCI/ADR-RES ovarian; T-47D breast; BT-549 breast; MDA-MB-435 melanoma; SW-620 colon; MCF7 breast; HCT-116 colon; KM12 colon; HCC-2998 colon; MDA-MB-468 breast.
What all share (test): NCI-60 one-dose screen, 48 h (100 = growth as untreated, 0 = no growth, -100 = all killed)
What all share (conditions): 10 µM

The panel holds about 83,000 compounds, 20% with a hit somewhere; the sample as a whole holds those more often.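 A percent growth of 40 corresponds to 60% growth inhibition; 0 means no net growth; -100 means all cells died. Active threshold: below 10.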 A number with no mark means an inactive call. Active and inactive are the calls of the source.

Regarding `CN1CCN(c2ccc(C(=O)/C=C/c3ccc(OC(F)F)cc3)cc2)CC1`, the growth in the experiment with SR leukemia is 6.8% (active); with RPMI-8226 leukemia, 5.53% (active); in the experiment on OVCAR-8 ovarian it was 44.8%; with OVCAR-5 ovarian, 80.3%; in the experiment on OVCAR-4 ovarian it was 59%; with SK-OV-3 ovarian, 76%. Moreover, the growth in the experiment with IGROV1 ovarian is 27.5%; with OVCAR-3 ovarian it was 38.4%; in the experiment on HS 578T breast, 63.8%; with NCI/ADR-RES ovarian it was 54.7%; in the experiment with T-47D breast, 55%; with BT-549 breast it was 19.2%. Further, the growth is -37.3% (active) with MDA-MB-435 melanoma; -32.8% (active) with SW-620 colon; -71.7% (active) with MCF7 breast; -62.5% (active) in the experiment with HCT-116 colon; 6.74% (active) in the experiment on KM12 colon.

`COc1ccc(C(=O)/C=C/c2cc(F)cc(C(F)(F)F)c2)cc1S(N)(=O)=O`: the growth with SR leukemia is 3.04% (active); in the experiment with RPMI-8226 leukemia, 2.99% (active); with OVCAR-8 ovarian, -44.1% (active); in the experiment on OVCAR-5 ovarian, -59.9% (active); in the experiment on OVCAR-4 ovarian, -98% (active); with SK-OV-3 ovarian it was 42.1%. Moreover, the growth in the experiment with IGROV1 ovarian was -53.6% (active); with OVCAR-3 ovarian it was -95.3% (active); in the experiment on HS 578T breast, -25.7% (active); with NCI/ADR-RES ovarian, 5.77% (active); in the experiment with T-47D breast, 6.93% (active); in the experiment on BT-549 breast it was -73% (active). Also, the growth in the experiment on MDA-MB-435 melanoma is -56.2% (active); with SW-620 colon, -90.6% (active); with MCF7 breast it was -90.6% (active); with HCC-2998 colon it was -89.6% (active); in the experiment with KM12 colon, -82.4% (active); with MDA-MB-468 breast it was -93.2% (active).

As for `CCOC(=O)C1=C(N)N(c2ccccc2)C2=C(C(=O)CC(C)(C)C2)C1c1ccc(Cl)cc1` (stereo not drawn), the growth with SR leukemia is 13.1%; in the experiment on RPMI-8226 leukemia it was 7.68% (active); in the experiment with OVCAR-8 ovarian, 61.1%; in the experiment with OVCAR-5 ovarian, 57.6%; in the experiment on OVCAR-4 ovarian, 29.3%; with SK-OV-3 ovarian it was 43.7%. Moreover, the growth with IGROV1 ovarian is 59.5%; with OVCAR-3 ovarian it was 51.6%; with HS 578T breast, 71.9%; with T-47D breast, 29.5%; in the experiment with BT-549 breast it was 43.2%; in the experiment on MDA-MB-435 melanoma, 22%. The growth in the experiment on SW-620 colon was 27.9%; with MCF7 breast, 17.4%; with HCT-116 colon, 18.7%; in the experiment with HCC-2998 colon it was 42.9%; in the experiment on KM12 colon, 17.9%; in the experiment with MDA-MB-468 breast, 33.2%.

Regarding `COc1ccccc1C(=O)NNC(=O)CSc1nc2c(c(=O)[nH]1)CCCC2`, the growth was 96.4% with SR leukemia; 98.1% in the experiment with RPMI-8226 leukemia; 109% with OVCAR-8 ovarian; 108% in the experiment with OVCAR-5 ovarian; 105% in the experiment with OVCAR-4 ovarian; 94.1% with SK-OV-3 ovarian. The growth was 92.5% in the experiment on IGROV1 ovarian; 102% in the experiment with OVCAR-3 ovarian; 108% in the experiment on HS 578T breast; 104% with NCI/ADR-RES ovarian; 81.2% with T-47D breast; 109% in the experiment with MDA-MB-435 melanoma. For the same compound, the growth with SW-620 colon was 112%; with MCF7 breast, 95.8%; in the experiment on HCT-116 colon, 102%; with HCC-2998 colon, 108%; with KM12 colon, 94.5%; in the experiment with MDA-MB-468 breast it was 120%.

`CC(C)c1ccc(C(=O)Nc2sc3c(c2C(N)=O)CCC(=O)C3=O)cc1`: the growth in the experiment with SR leukemia is 72.8%; in the experiment on RPMI-8226 leukemia it was 85%; in the experiment on OVCAR-8 ovarian, 94.2%; in the experiment with OVCAR-5 ovarian, 114%; with OVCAR-4 ovarian, 91.5%; in the experiment with SK-OV-3 ovarian, 89.4%. Further, the growth in the experiment on IGROV1 ovarian was 72.4%; in the experiment with OVCAR-3 ovarian, 87%; with HS 578T breast, 93.7%; with NCI/ADR-RES ovarian, 97.4%; with T-47D breast, 80.3%; in the experiment on MDA-MB-435 melanoma, 91.4%. Moreover, the growth is 105% in the experiment on SW-620 colon; 79.3% in the experiment with MCF7 breast; 91.9% in the experiment on HCT-116 colon; 119% in the experiment on HCC-2998 colon; 98.6% in the experiment on KM12 colon; 94.8% in the experiment on MDA-MB-468 breast.

For the compound `N#Cc1c(NC(=O)c2ccc(C(O)(C(F)(F)F)C(F)(F)F)cc2)sc2c1CCC(=O)C2`, the growth was -6.36% (active) with SR leukemia; 6.42% (active) with RPMI-8226 leukemia; -7.08% (active) in the experiment with OVCAR-8 ovarian; -60.8% (active) in the experiment with OVCAR-5 ovarian; -29.6% (active) in the experiment with OVCAR-4 ovarian; -38.9% (active) in the experiment on SK-OV-3 ovarian. Besides, the growth in the experiment on IGROV1 ovarian was -27.6% (active); with OVCAR-3 ovarian it was -53.1% (active); in the experiment with HS 578T breast, -22% (active); in the experiment with NCI/ADR-RES ovarian, -60.4% (active); in the experiment on T-47D breast, -60.5% (active); in the experiment with BT-549 breast, -64.4% (active). Moreover, the growth is -45.2% (active) in the experiment on MDA-MB-435 melanoma; -52.8% (active) with SW-620 colon; -62.1% (active) in the experiment on MCF7 breast; -95.6% (active) with HCC-2998 colon; -53.8% (active) in the experiment with KM12 colon; -90% (active) in the experiment on MDA-MB-468 breast.

Regarding `CCCn1c(=O)c2[nH]c(-c3ccc(OCc4nc5ccccc5[nH]4)cc3)nc2n(CCC)c1=O`, the growth with SR leukemia was 39%; in the experiment with RPMI-8226 leukemia, 40%; in the experiment with OVCAR-8 ovarian, 27.6%; with OVCAR-5 ovarian, 92.2%; in the experiment on OVCAR-4 ovarian, 3.46% (active); with SK-OV-3 ovarian it was 40.3%. The growth in the experiment with IGROV1 ovarian was 39.8%; with OVCAR-3 ovarian it was 26.8%; in the experiment with HS 578T breast, -17.8% (active); in the experiment on NCI/ADR-RES ovarian, 66.3%; in the experiment on T-47D breast it was 59.9%; in the experiment on BT-549 breast it was 21.1%. Besides, the growth in the experiment with MDA-MB-435 melanoma was 67%; with SW-620 colon, 46.8%; with MCF7 breast, 17.4%; with HCC-2998 colon, 64.8%; with KM12 colon, 63.8%; in the experiment on MDA-MB-468 breast, 23.6%.

As for `O=C1CCC(N2Cc3cc(NC(=O)COc4ccccc4)ccc3C2=O)C(=O)N1` (stereo not drawn), the growth is 73.1% in the experiment on SR leukemia; 65% in the experiment with RPMI-8226 leukemia; 47.8% with OVCAR-8 ovarian; 83.3% in the experiment on OVCAR-5 ovarian; 72.2% with OVCAR-4 ovarian; 99.2% in the experiment on SK-OV-3 ovarian. The growth was 45.8% in the experiment on IGROV1 ovarian; 85.8% in the experiment on OVCAR-3 ovarian; 36.3% in the experiment on HS 578T breast; 49.2% in the experiment on T-47D breast; 4.38% (active) with BT-549 breast; 88.1% in the experiment with MDA-MB-435 melanoma. In addition, the growth in the experiment with SW-620 colon was 55.2%; in the experiment with MCF7 breast it was 70.3%; in the experiment on HCT-116 colon, 103%; with HCC-2998 colon, 83.5%; with KM12 colon, 74.5%; in the experiment on MDA-MB-468 breast, -25.1% (active).
